# MITF act – activators of MITF-driven TRPM1 promoter activity in SK-MEL-5 cells; SK-MEL-5 TRPM1-promoter luciferase, 24 h; % of positive control, neutral wells = 0; activation, % at 12.5 µM; 300,000 compounds, 0.75% hits;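 active means mean activation of at least 80% with every replicate also reaching 80%; inconclusive means mean reaches 80% but some replicate falls short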
# HSF1 activator – increases HSF-1 driven luciferase reporter signal. activation, % at 9 µM. NIH3T3-HGL HSF-1 luciferase reporter, MG132, 8 h; 100% = twice DMSO control signal. 300,000 compounds, 1.7% hits;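 active means mean replicate activation of at least 50% with a set share of replicates each reaching 50%; inconclusive means only one of those two conditions met; inactive means mean below 50% and too few replicates reaching it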
# Wnt act – activators of Wnt/beta-catenin signaling | activation, % at 9.35 µM | 300,000 compounds, 1.2% hits | Wnt/beta-catenin reporter cell assay, activator, plate reader; in the data active means activation above about 30%, passing the limit was not always enough; inconclusive means no clear call, values can overlap the other calls
# HSF1 inh – HSF1 inhibition; NIH3T3-HGL HSE-luciferase, MG132-induced, luminescence 8 h; stronger effect = lower value; activity change, negative = inhibition, % at 7.5 µM (by protocol); 300,000 compounds, 0.77% hits; AID 2098;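 active means more than half of replicate wells show activity change below -50%, luminescence cut by over half; inconclusive means some wells, but at most half, below -50%; inactive means no replicate well below -50%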;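 further: luciferase reports HSF-1 transcriptional activity via heat shock element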
# esBAF inh – blocks esBAF chromatin remodeling in mouse ES cells; Bmi1-luciferase knock-in reporter, 24 h; 100% = twice the neutral-well signal; reporter increase, % at 12.5 µM; 350,000 compounds, 2% hits; AID 602393; in the data active means activation above about 40%; inconclusive means no clear call, values can overlap the other calls;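 further: a rise in the Bmi1 reporter signal indicates esBAF inhibition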
# Hits are given with their value; i = inactive; ? = inconclusive; nt = not tested or not shown. Sampled rows, rich in hits. Any-hit rate of the full collection: about 3.8%.
SMILES,MITF act,HSF1 activator,Wnt act,HSF1 inh,esBAF inh
C[C@H]1CN([C@@H](C)CO)S(=O)(=O)c2ccc(-c3cccnc3)cc2O[C@@H]1CN(C)C(=O)CN(C)C,nt,nt,nt,nt,i
COc1ccccc1NC(=O)N[C@H]1CC[C@@H](CCn2cc(-c3ccccc3)nn2)O[C@@H]1CO,nt,nt,nt,nt,i
Cc1ccc(C(=O)NC2=NCCS2)cc1,nt,i,49.7,i,nt
C[C@H](CO)N1C[C@H](C)[C@@H](CN(C)Cc2ccc(Cl)c(Cl)c2)Oc2ccc(NC(=O)c3ccncc3)cc2CC1=O,nt,nt,nt,nt,i
Nc1c(C(=O)c2ccccc2)sc2nsc(SCCN3CCOCC3)c12,nt,60,40,i,nt
NC(=O)c1c(NC(=O)c2ccc(F)cc2Cl)sc2c1CCC2,i,i,i,i,49.3
CCOC(=O)/C=C1/SCC(=O)N1CC(=O)Nc1cccc(F)c1,i,nt,i,nt,i
O=C(CN1CCOCC1)N1CC[C@@H]2[C@H](CO)Nc3ccc(-c4ccccc4)cc3[C@@H]21,nt,nt,nt,nt,i
COc1ccc2c(c1)CC/C(=C\c1ccc(C)o1)C2=O,87,i,i,i,i
CCCN1CCN(CCCNC(=O)c2ccc3c(Cl)c4c(nc3c2)CCCC4)CC1,i,160,i,i,i
O=C(NCc1cc(C(F)(F)F)ccc1F)C1CCC(=O)N(C2CCCCCC2)C1 (stereo not drawn),i,i,i,i,i
COc1cc2ccccc2cc1C(=O)NC1CCC(C)CC1 (stereo not drawn),118.1,nt,38.1,nt,56.7
COCC(=O)Nc1ccc2c(c1)C(=O)N(C)C[C@H](OC)[C@H](C)CN(C(=O)C1CCCC1)[C@@H](C)CO2,nt,nt,nt,nt,i
COc1ccc(NC(=O)N(C)C[C@H]2Oc3ccc(NC(=O)Cc4ccccc4)cc3CC(=O)N([C@@H](C)CO)C[C@H]2C)cc1,nt,nt,nt,nt,i
Nc1c(-c2ccc(Cl)cc2)nnn1-c1ccccc1,nt,58,67,i,79
CC(=O)c1cc2c(cc1NC(=O)CSc1nc3ccccc3o1)OCO2,i,85.8,nt,i,i
CCOC(=O)c1c(N2C(=O)C3C4C=CC(O4)C3C2=O)sc2c1CCCC2 (stereo not drawn),i,104,nt,i,i
CCc1ccc(NC(=O)c2ccc3nc(N)sc3c2)cc1,?,i,nt,i,50
COC(=O)c1cc(OC)c(OC)cc1NC(=S)N1CCCC1,i,62.4,i,i,nt
CN(C)C(=O)C[C@@H]1C[C@H]2c3cc(NS(=O)(=O)c4ccc(F)cc4)ccc3O[C@H]2[C@@H](CO)O1,nt,nt,nt,nt,i
O=C(C[C@H]1CC[C@@H](NS(=O)(=O)c2ccc(F)cc2)[C@H](CO)O1)NCCN1CCCCC1,nt,nt,nt,nt,i
C[C@@H]1CN([C@@H](C)CO)C(=O)c2cc(NC(=O)Nc3ccc4c(c3)OCO4)ccc2O[C@@H](C)CCCCO[C@H]1CN(C)C(=O)Nc1ccccc1,nt,nt,nt,nt,66
O=C(Nc1ccc(N2CCCCC2)cc1)c1ccccn1,i,i,nt,-67,i
Cc1ccc(NC(=O)c2ccc3ccccc3n2)cc1S(=O)(=O)N(C)C,119,i,43,i,83
C[C@@H]1CN([C@@H](C)CO)C(=O)Cc2cc(NS(=O)(=O)c3ccc(F)cc3)ccc2O[C@H]1CN(C)C(=O)Nc1ccc2c(c1)OCO2,nt,nt,nt,nt,i
SMILES,MITF act,HSF1 activator,Wnt act,HSF1 inh,esBAF inh
Cc1ccc2oc(=O)n(CC(=O)OC(C)C)c2c1,i,i,nt,i,i
Nc1nc(-c2ccccc2)cs1,i,i,nt,i,?
Cn1c(SCC(=O)c2ccccc2)nnc1-c1cccs1,i,i,?,i,68
COc1ccc(OC)c(NC(=O)COC(=O)c2n[nH]c3ccccc23)c1,i,nt,i,nt,i
Cc1ccc(Cn2cc(S(=O)(=O)c3ccc(Cl)cc3)c(=O)c3cc(F)ccc32)cc1,i,79,nt,i,nt
O=c1[nH]c(SCc2ccc(Cl)cc2)nc2ccsc12,nt,127,i,i,nt
O=C(N/N=C/c1cn(-c2ccccc2)nc1-c1cc2ccccc2o1)c1ccncc1,i,i,nt,i,nt
N#Cc1ccccc1NC(=O)c1ccc2c(Cl)c3c(nc2c1)CCCC3,i,113,nt,i,80
C[C@H](CO)N1C[C@H](C)[C@H](CN(C)C(=O)CC2CC2)Oc2cc(C#CC3CC3)ccc2S1(=O)=O,nt,nt,nt,nt,i
COc1ccc(S(=O)(=O)Nc2ccc3c(c2)C(=O)N([C@@H](C)CO)C[C@@H](C)[C@H](CN(C)S(C)(=O)=O)O3)cc1,nt,nt,nt,nt,i
CCCc1cn(CC[C@H]2CC[C@H](NC(=O)C3CCC3)[C@H](CO)O2)nn1,nt,nt,nt,nt,i
CCOCC(=O)Nc1c(C(=O)Nc2ccc3c(c2)OCCO3)oc2ccccc12,95,i,i,i,nt
O=C1C2C3C=CC(O3)C2C(=O)N1N=Cc1cccc2ccccc12 (stereo not drawn),i,nt,i,nt,46
COc1ccc(NC(=O)COc2ccccc2)c(OC)c1,i,i,i,i,50.7
O=[N+]([O-])c1ccc2oc(/C=C/c3ccc(O)cc3)nc2c1,nt,nt,i,nt,42
S=C(NCc1ccco1)N1CCN(c2ccccc2Cl)CC1,i,70.4,i,i,?
C[C@H](NC(=O)[C@H]1[C@H](CO)[C@H]2Cn3c(cccc3=O)[C@@H]1N2Cc1ccccc1)c1ccccc1,nt,nt,nt,nt,i
C[C@H](CO)N1C[C@H](C)[C@H](CN(C)C(=O)C2CC2)OCc2ccccc2-c2c(n(C)c3ccccc23)C1=O,nt,nt,nt,nt,i
O=C(Nc1ccc2c(c1)CCC2)c1ccc(Cl)nc1,i,i,i,i,82
CC(=O)Nc1cccc(NC(=O)Nc2ccc(F)cc2F)c1,i,i,i,i,nt
CCN(CC)C(=O)CSc1nc2ccc(NC(=O)CSc3nccn3C)cc2s1,i,i,i,i,78.5
CCOC(=O)c1sc(=NC(=O)c2ccc(Cl)s2)n(C)c1C,i,i,i,i,nt
CN(C)c1ccc(N=Nc2nc3ccccc3n2C)cc1,i,i,i,-83,i
COc1ccccc1NC(=O)Nc1ccc2c(c1)CCC2,112,i,i,i,nt
CO[C@H]1CN(C)C(=O)c2ccc(NC(=O)C3CCC3)cc2OC[C@H](C)N(Cc2cccnc2)C[C@@H]1C,nt,nt,nt,nt,i
SMILES,MITF act,HSF1 activator,Wnt act,HSF1 inh,esBAF inh
CO[C@H]1CN(C)C(=O)c2cc(NC(=O)c3cnccn3)ccc2OC[C@H](C)N(C(C)=O)C[C@H]1C,nt,nt,nt,nt,i
CSCc1ccc(C(=O)NCc2ccc(C)cc2)cc1,i,i,i,i,i
CC1CCCC(NC(=O)c2ccc3c(c2)OCCO3)C1C (stereo not drawn),i,nt,35,nt,?
COc1ccccc1C(=O)Nc1ccccc1C(=O)NC1CCCCC1,i,i,i,i,i
Cc1ccc(NC(=O)c2ccc3snnc3c2)cc1,i,i,i,i,nt
C[C@H]1CN([C@@H](C)CO)C(=O)Cc2cc(NC(=O)C3CCCCC3)ccc2O[C@@H]1CN(C)C(=O)Nc1ccc2c(c1)OCO2,nt,nt,nt,nt,42
CC(C)N1CC2(CC(c3ccccc3F)=NO2)CN1C(=O)c1ccco1 (stereo not drawn),nt,nt,i,nt,57
C[C@H]1CN([C@@H](C)CO)C(=O)c2cc(NC(=O)C3CC3)ccc2O[C@H]1CN(C)C(=O)Nc1ccccc1,nt,nt,nt,nt,i
O=C(CSc1nc2ccccc2[nH]1)NCc1ccccc1,nt,i,i,i,43.4
O=C(COC(=O)c1ccc(Br)cc1)NCCc1ccccc1,i,i,nt,i,nt
C/C(=N\NC(=O)c1c[nH]c2ccccc12)c1ccco1,i,i,i,i,51
